# Test results published in the supplement of paper PMC3334620.
# Whole data set: some 33,000 sequences, median “E-score (-0.5 to 0.5)” near -0.012, cut for the highest 2% near 0.29. The sample holds the highest values, similar sequences and a random draw of the others, so the mix is not that of the screen.
# Target: T1, Ybr033w (UniProt P38073)
# T1 sequence: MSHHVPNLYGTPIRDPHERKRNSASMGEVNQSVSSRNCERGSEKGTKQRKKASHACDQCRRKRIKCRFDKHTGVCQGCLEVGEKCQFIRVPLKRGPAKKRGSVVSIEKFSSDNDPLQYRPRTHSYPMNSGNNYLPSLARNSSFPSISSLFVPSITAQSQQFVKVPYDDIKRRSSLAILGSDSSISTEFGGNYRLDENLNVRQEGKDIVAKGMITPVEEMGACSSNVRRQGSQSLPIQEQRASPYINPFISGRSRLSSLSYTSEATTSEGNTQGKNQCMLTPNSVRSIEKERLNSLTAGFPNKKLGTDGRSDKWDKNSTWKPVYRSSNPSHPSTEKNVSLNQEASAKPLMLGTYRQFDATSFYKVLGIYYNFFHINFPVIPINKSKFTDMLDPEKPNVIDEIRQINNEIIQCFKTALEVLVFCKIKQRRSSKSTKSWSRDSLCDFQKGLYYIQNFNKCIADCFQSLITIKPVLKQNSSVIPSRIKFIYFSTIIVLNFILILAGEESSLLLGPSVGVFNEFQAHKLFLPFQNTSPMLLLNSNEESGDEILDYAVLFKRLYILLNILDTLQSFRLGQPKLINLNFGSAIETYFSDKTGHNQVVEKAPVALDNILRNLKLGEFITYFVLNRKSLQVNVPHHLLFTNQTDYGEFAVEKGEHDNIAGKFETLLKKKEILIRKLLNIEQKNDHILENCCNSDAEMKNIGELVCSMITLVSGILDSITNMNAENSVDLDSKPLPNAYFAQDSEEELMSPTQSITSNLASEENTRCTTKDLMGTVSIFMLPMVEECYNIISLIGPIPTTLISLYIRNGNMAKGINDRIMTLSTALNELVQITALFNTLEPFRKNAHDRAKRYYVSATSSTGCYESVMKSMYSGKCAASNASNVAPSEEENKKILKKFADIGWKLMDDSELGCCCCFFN
# Test: PBM E-score (8-mer binding enrichment) (E-score (-0.5 to 0.5)); higher = stronger / more preferred TF binding
# Conditions: protein concentration: 200 nM; construct: GST-full length
# Summary of the method: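 Detection of bound protein used fluorescent anti-GST, with scans normalised by masliner. The proteins were GST-tagged yeast transcription factors applied at about 100-200 nM to universal all-10-mer Agilent arrays made double-stranded by primer extension. Each ungapped eight-base word, pooled with its reverse complement, was scored with an E-score from the Universal PBM Analysis Suite.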
row,Sequence,PBM E-score
1,CCGGATCC,-0.129
2,ATTGTCTA,0.144
3,ATAAATCG,0.218
4,GATGTTCA,-0.079
5,AGTAGTTA,0.0431
6,AAAATTAG,0.179
7,AATATCGA,0.164
8,TATTTACA,0.21
9,AAAAGAAA,0.179
10,GCTTAATA,0.0557
11,CTTCGTAC,-0.103
12,AGAAATAG,0.227
13,AATGCGAG,0.291
14,CGCGAAGC,0.0254
15,ATATTCCC,0.329
16,AATAGGGG,-0.0543
17,ATTATTAC,0.343
18,TAAGCAAA,0.179
19,CCTCCTAC,-0.107
20,ATAATTCA,0.241
21,AATAATGG,0.162
22,CTGGATTC,0.00016
23,ATTAGATC,0.0257
24,TAGATAAA,0.341
25,GTTAAATA,0.278

row,Sequence,PBM E-score
1,ACAGCACA,0.144
2,GACTAATC,0.0103
3,CCTGAATA,0.186
4,AAAGTGAA,0.164
5,GAAATCTC,-0.0338
6,TAATATCA,0.319
7,GGGAATCA,0.0407
8,CAATTTCA,0.0349
9,TCCAATCA,0.0621
10,ATTGAGTA,0.29
11,GTAGACTA,-0.131
12,AGCTTACT,0.0872
13,CGAGACCA,-0.0425
14,AAAATGGT,0.319
15,ATTAATAA,0.302
16,GAAAGTTA,0.218
17,ATAATTAA,0.414
18,AAAATGAC,0.15
19,ACCCAGGC,-0.0962
20,AATTTAAG,0.211
21,GGAAATAA,0.284
22,GATATTGA,0.177
23,GTATTTTA,0.23
24,ATGGAAAG,0.122
25,TGATTAAA,0.27

row,Sequence,PBM E-score
1,CTATATAG,0.0604
2,AATAGGAA,0.29
3,ATAAAAGG,-0.0365
4,AGTCTCAC,-0.0327
5,AGGCAAAA,0.222
6,CGAGGGAA,-0.0841
7,CCCCACAA,-0.229
8,TATTAAGA,0.168
9,ACGATACA,0.0132
10,CCTTTCTC,-0.11
11,CGTATAAA,0.291
12,ACTTACCA,0.0956
13,TAGGAACA,0.316
14,CGATTGGC,-0.0233
15,ACTCGAAG,-0.242
16,CCTAGATA,-0.0707
17,ATCTATTC,0.132
18,ACATAAAT,0.149
19,CGGTATGA,0.0788
20,CGGCTATA,-0.0713
21,CTAAGGGA,0.0981
22,AATTTACG,0.232
23,GTTTAATA,0.264
24,AAAAAATT,0.237
25,TAAATACA,0.229

row,Sequence,PBM E-score
1,CTTAAACA,0.104
2,AAATAACG,0.232
3,GTAATCCA,0.0788
4,CATAAAAC,0.0263
5,CTTTAAAA,0.2
6,AATATCGT,0.33
7,GAGTGAAA,0.129
8,ACCGCACT,-0.0787
9,AATTTAGG,0.229
10,CATTCTGG,-0.15
11,ATCTACTA,0.324
12,TCACCTAA,0.0978
13,GTGCCCGA,-0.142
14,ACTATTTG,0.248
15,AACAAGTT,0.188
16,CCAAAACA,-0.026
17,ATACATAA,0.309
18,GAGAGGTA,-0.223
19,CTTTTACC,0.101
20,GTCGCATA,0.214
21,GATATTAC,0.31
22,CCTACCGC,-0.292
23,CAATTAAC,0.224
24,AACTTCCC,0.00652
25,GGTAATTA,0.175

row,Sequence,PBM E-score
1,AAATATTC,0.37
2,TCGGATAA,0.335
3,GCACACCA,-0.145
4,CAGATCGC,-0.164
5,GGGAAAAA,0.453
6,CAAAAATG,0.157
7,ATAATTAT,0.372
8,AATTAATG,0.273
9,CTAGAGCC,-0.0992
10,ACGCCCTG,-0.16
11,AAAGAGCC,-0.112
12,AGATTGAC,0.0305
13,CATTGTAC,0.0182
14,AAATAATT,0.388
15,TAACGATA,0.292
16,ACGGAACA,0.298
17,CCCAGTAC,-0.0948
18,CCCTTACC,-0.131
19,GCCGCTAC,-0.121
20,TGTAATAA,0.297
21,ACGGACGT,-0.144
22,ATTAATTA,0.387
23,CACCCCAG,0.0316
24,CAAGGAAA,0.162
25,AATCTTCC,0.411

row,Sequence,PBM E-score
1,ACGGTAGC,-0.123
2,GACATTAA,0.166
3,CATTATTC,0.213
4,CATGATCC,0.0454
5,ATGCGACA,0.0689
6,GTAAACAC,0.0587
7,CTAGAGGA,-0.102
8,CTGTGAGC,-0.0445
9,CGCTACAA,0.111
10,GCTATTCC,-0.0267
11,CACAGCCA,-0.174
12,CAATATAC,0.0977
13,TATTACAA,0.307
14,TAATATGA,0.284
15,ACGGTATG,-0.0502
16,CCTAACGA,-0.0133
17,AAACACCC,0.0312
18,AAAAATAT,0.349
19,ATTCTGGC,-0.217
20,ATCCTGGC,-0.0209
21,GGGGAACA,0.00453
22,GAATTCTA,0.176
23,TACTTATA,0.12
24,AAATCGCT,-0.173
25,GGCTGTAA,-0.0501

row,Sequence,PBM E-score
1,CATCTATA,0.188
2,GAGTAATA,0.334
3,AAGCCACA,-0.0702
4,GTTCACAA,0.18
5,AACTTGAT,0.333
6,CGTGGTTA,-0.0128
7,AAGTATAT,0.302
8,ATACAATA,0.332
9,GGTGGCCA,-0.292
10,AAATTACG,0.111
11,CTTAAAGA,-0.102
12,CGATACAA,0.165
13,AATAATAT,0.388
14,GTGGAAGA,0.137
15,AAATATGT,0.252
16,AAAAAGTC,0.22
17,GAAGAACA,0.353
18,AATAAATC,0.263
19,ATAAATAC,0.211
20,TACTGCCA,0.038
21,CAGCTACA,0.0259
22,ACTATTAG,0.111
23,GCGGAAAA,0.396
